Screens deposited in PubChem BioAssay by Pan Lab, Icahn School of Medicine at Mount Sinai.
The full list was thinned out, with hits kept by preference.
RBX1-CUL1 inh – blocks human RBX1-Cullin-1 di-ubiquitin formation; P62877+Q13616; inhibition, % at 10 µM; hit rate 0.6% among 140,000; in vitro K48 di-Ub FRET, acceptor:donor ratio, 45 min; in the data active = inhibition above about 25%
Target sequence (P62877 whole entry, looked up): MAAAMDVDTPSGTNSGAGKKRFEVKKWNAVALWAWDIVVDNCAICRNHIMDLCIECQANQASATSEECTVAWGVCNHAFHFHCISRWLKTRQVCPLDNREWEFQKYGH
Target sequence (Q13616 whole entry, looked up): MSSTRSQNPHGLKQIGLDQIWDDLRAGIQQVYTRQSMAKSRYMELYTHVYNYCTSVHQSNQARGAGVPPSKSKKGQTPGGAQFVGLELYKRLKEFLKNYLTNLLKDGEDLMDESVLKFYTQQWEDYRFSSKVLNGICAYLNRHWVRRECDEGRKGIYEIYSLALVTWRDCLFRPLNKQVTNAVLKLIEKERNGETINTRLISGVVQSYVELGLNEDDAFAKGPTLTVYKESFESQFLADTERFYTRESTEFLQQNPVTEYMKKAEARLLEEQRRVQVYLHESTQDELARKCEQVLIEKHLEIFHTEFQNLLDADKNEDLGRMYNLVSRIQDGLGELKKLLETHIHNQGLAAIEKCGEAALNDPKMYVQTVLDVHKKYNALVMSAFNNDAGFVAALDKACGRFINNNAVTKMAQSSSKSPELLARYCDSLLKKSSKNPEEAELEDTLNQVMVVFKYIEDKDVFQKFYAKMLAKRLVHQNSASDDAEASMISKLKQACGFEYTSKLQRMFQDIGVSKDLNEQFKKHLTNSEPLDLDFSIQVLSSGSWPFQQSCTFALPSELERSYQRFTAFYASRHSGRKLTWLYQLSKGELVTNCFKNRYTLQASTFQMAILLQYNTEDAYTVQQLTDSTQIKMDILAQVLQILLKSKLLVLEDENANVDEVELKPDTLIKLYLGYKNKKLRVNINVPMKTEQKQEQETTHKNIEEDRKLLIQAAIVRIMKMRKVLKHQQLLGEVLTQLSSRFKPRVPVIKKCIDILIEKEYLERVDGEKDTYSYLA
Of the large screens only hits and unclear results are named; the others gave an inactive call.

N#CC(CC1=Nc2ccccc2C1=O)C(N)=NC1CCCCC1 (stereo not drawn)	RBX1-CUL1 inh 71
COc1ccc(/C=N/Nc2nc3c(s2)CCCC3)cc1	RBX1-CUL1 inh 55
CCCCOc1ccc(C(=O)C2C(=O)C(=O)N(CCCOC)C2c2ccc(O)c(OC)c2)cc1C (stereo not drawn)	none
CCOc1c(Br)cc(/C=C2\SC(=S)N(CC(=O)O)C2=O)cc1Br	none
CCCOc1ccccc1/C=C1/C(=O)NN(c2ccc(I)cc2)C1=O	none
C=CCn1c(SCC(=O)Nc2cccc(C(F)(F)F)c2)nc2sc3c(c2c1=O)CCC3	none
Cc1cccc(-n2c(Cc3ccccc3)nnc2SCC(=O)Nc2ccc(F)c(Cl)c2)c1	none
COC(=O)c1nn(-c2ccc(Cl)cc2)c2nc3ccccc3n12	none
CCOc1ccccc1C(c1c(C)[nH]n(-c2ccccc2)c1=O)c1c(C)[nH]n(-c2ccccc2)c1=O	RBX1-CUL1 inh 45.6
C=CCn1c(Sc2nc3c(C(=O)OCC)nnn3c3ccccc23)nnc1-c1ccccc1	none
CCC(C)NS(=O)(=O)c1ccc(OC)c(C(=O)O)c1 (stereo not drawn)	none
CC(C)(C(=O)c1ccccc1)c1ccccc1	none
O=C(CN1C(=O)CSC1=O)N1CCCC(CO)(CCCc2ccccc2)C1 (stereo not drawn)	none
N#Cc1c(N2C(=O)C3C(C2=O)C2(Br)c4ccccc4C3(Br)c3ccccc32)sc2c1CCCC2 (stereo not drawn)	none
CCC(=O)N1c2ccccc2C(C)(c2ccccc2)CC1(C)C (stereo not drawn)	none
Cc1cc(C)c(S(=O)(=O)NC(C)C)cc1C	none
CC(C)Cc1ccc(-c2[nH]nc3c2C(c2cc(Br)c(O)c(Br)c2)C(C#N)C(=N)O3)cc1 (stereo not drawn)	none
c1ccc(-c2cc(-c3ccco3)no2)cc1	none
O=C1C2C(c3ccc(Br)cc3)OC3(C(=O)c4ccccc4C3=O)C2C(=O)N1c1ccc([N+](=O)[O-])cc1 (stereo not drawn)	none
O=C(CSc1nc2scc(-c3ccco3)c2c(=O)n1-c1ccccc1)c1ccc(F)cc1	RBX1-CUL1 inh 97
CSc1nsc(SCCC(=O)Nc2ccccc2)n1	none
N#C/C(=C\c1ccco1)C(=O)c1cccs1	RBX1-CUL1 inh 57
Cc1cc(Br)c2nc(-c3cccnc3)oc(=O)c2c1	none
O=C1NN(c2cccc(Cl)c2)C(=O)/C1=C\c1ccc(-c2ccc(Br)cc2C(=O)O)o1	RBX1-CUL1 inh 80
Cc1c(/C=C2\C(=N)N3N=C(C(F)(F)F)SC3=NC2=O)c2ccccc2n1Cc1ccc(F)cc1	none
COCC1CCCN(Cc2cn(C)nc2-c2ccccc2F)C1 (stereo not drawn)	none
O=C(CN1C(=O)S/C(=C/c2ccc(-c3ccc(Cl)c(C(=O)O)c3)o2)C1=O)Nc1ccccc1	RBX1-CUL1 inh 104
CCOC(=O)c1cc(-c2ccc(/C=C3/C(=O)NN(c4ccccc4)C3=O)o2)ccc1Cl	none
Cc1ncc2c(c1-c1noc(-c3ccc(N)nc3)n1)CCN(CC1CCCC1)C2	none
O=C1c2ccccc2-c2ncccc21	none
Cc1nc(SCC(=O)Nc2ccc3ccccc3c2)c2c3c(sc2n1)CCCC3	none
O=C1NC(=S)N(c2ccc(Cl)cc2)C(=O)/C1=C/c1cccn1-c1cccc(C(=O)O)c1	RBX1-CUL1 inh 25.4
COc1cccc(C(=O)Nc2cccc(OC(=O)c3ccc(Br)c(S(=O)(=O)N4CCCCC4)c3)c2)c1	none
Cn1cccc1/C=C1\C(=O)NC(=S)N(c2ccccc2F)C1=O	RBX1-CUL1 inh 94.7
Cc1cc(C)c(S(=O)(=O)NC(C)C)c(C)c1	none
CCC(C)c1cc(Cc2cc(C(C)CC)cc(C(=O)O)c2O)c(O)c(C(=O)O)c1 (stereo not drawn)	RBX1-CUL1 inh 80.2
CCOC(=O)C1C(=O)NC(N2CCOCC2)=NC1c1cccc(C)c1 (stereo not drawn)	none
COc1ccccc1OCC(=O)Nc1sc2c(c1C(=O)NCc1cccnc1)CCCC2	none
N#CC1C(=N)OC(c2ccccc2)=C(n2nnnc2N)C1c1ccccc1 (stereo not drawn)	none
O=C(O)CN1C(=O)/C(=C\c2cc(Cl)cc(Br)c2O)SC1=S	RBX1-CUL1 inh 81
CSC1=NC(=O)C(C(c2ccc(Cl)cc2)C2C(=O)N=C(SC)NC2=O)C(=O)N1 (stereo not drawn)	none
Cc1cc(/C=C2\C(=O)NC(=S)N(c3ccccc3F)C2=O)c(C)n1-c1ccc(C(=O)O)c(Cl)c1	RBX1-CUL1 inh 85.5
CCN=C1CC=CC=C(C(=O)/C=C/c2ccc(Cl)cc2Cl)C1=O	none
Cc1ccc(/C=C2/C(=N)N3N=C(c4ccc(C)cc4)SC3=NC2=O)cc1	none
Cn1c(NCCN)nc2c1c(=O)n(Cc1ccccc1)c(=O)n2C	none
C=CCSc1nc2ccccc2c(=O)[nH]1	none
OCc1ccc(C#Cc2ccccc2)o1	RBX1-CUL1 inh 81
COC(=O)c1cc2ccc(/C=C/C#Cc3c(C)cc(C)cc3C)cc2c2ccccc12	none
O=C(CSc1nc2scc(-c3ccco3)c2c(=O)n1-c1ccccc1)Nc1ccc2c(c1)OCCO2	none
Cc1cc(/C=C2/SC(=S)NC2=O)c(C)n1-c1ccccc1	none
C=CCc1cc(/C=C2\C(=O)NC(=O)N(c3ccc(Br)c(C)c3)C2=O)cc(OCC)c1O	none
CCCCOc1cccc(OCCCC)c1C(=O)NCC1COc2ccccc2O1 (stereo not drawn)	none
CCc1cccc(C)c1-n1c(C)cc(/C=C2\C(=O)NC(=S)N(c3ccccc3F)C2=O)c1C	none
Cc1c(CC(=O)NCCc2cnc[nH]2)c2c(n1CC(C)C)CC(C)(C)CC2=O	none
CCOC(=O)c1c(NC(=O)CCC(=O)O)sc(C)c1-c1ccc(CC(C)C)cc1	RBX1-CUL1 inh 91.3
CCN=C1CC=CC=C(C(=O)/C=C/c2ccc(Cl)cc2)C1=O	RBX1-CUL1 inh 79
COC(=O)c1ccccc1NCN1C(=O)S/C(=C/c2ccc(F)cc2)C1=O	none
CN(Cc1ccc2nsnc2c1)Cc1cn[nH]c1-c1ccc2c(c1)OCO2	none
N#Cc1c(-c2ccccc2)c(-c2ccccc2)n(Cc2ccco2)c1NC(=O)c1cccs1	none
CC(C)=CC(=O)/C=C(/C)c1cccs1	none
COc1cc(/C=C2\C(=O)NN(c3ccc(Cl)c(Cl)c3)C2=O)cc(Br)c1O	none
O=C(CN1C(=O)c2cccc3cccc1c23)Nc1ccc2c(c1)OCO2	none
Cc1ccc(N2C(=O)/C(=C\c3ccc(-c4ccc(Br)cc4[N+](=O)[O-])o3)C(=O)N(c3ccccc3)C2=S)cc1C	RBX1-CUL1 inh 56.0
CN=C1CC=C(Br)C=C(C(=O)/C=C/c2ccc3c(c2)OCO3)C1=O	none
CCN=C1CC=CC=C(C(=O)/C=C/c2ncccc2C)C1=O	RBX1-CUL1 inh 36
Cc1cccc(OCC(=O)NNC(=O)CCCCC(=O)NNC(=O)COc2cccc(C)c2)c1	none
Cc1ccc(/C=C2\SC(=O)N(CCCc3ccccc3)C2=O)o1	none
Cc1ccc(-n2c(-c3ccccc3)cc(-c3ccccc3)nc2=O)cc1	none
COc1ccc(-n2c(-c3ccccc3)nnc2-c2ccc(Cl)cc2)cc1	none
CCOC(=O)c1c(-c2ccccc2)csc1NC(=O)CSc1cc(C)c2ccccc2n1	none
COc1ccc(CNC(=O)CSc2ncc3c(n2)-c2cc(Cl)ccc2N(Cc2ccccc2)S3(=O)=O)cc1	none
Cc1ccc(-n2c(SCC(N)=O)nnc2-c2ccc(Cl)cc2)cc1	none
N=C(c1ccc(-c2cn3ccccc3n2)cc1)N1CCCC1	none
NC(=O)c1c(NC(=O)c2cc(-c3ccccc3)nc3ccccc23)sc2c1CCCCCC2	none
CCOc1ccccc1NC(=O)c1sc2ncccc2c1N	none
CC1=NOC(=O)/C1=C\c1cccs1	none
